Only some compounds are listed: those with a hit (about 5.9% of all), similar ones and a draw of the others.
LANA-H2B inh = blocks KSHV LANA binding to histone H2A/H2B | cell-free LANA-H2A/H2B peptide, fluorescence polarization | inhibition, % (test concentration not listed) | actives 0.6% (n = 320,000); in the data active = inhibition mostly above about 10%, no sharp cut-off; inactive = mostly below about 6.7%
Target sequence (Q9QR71 whole entry, looked up): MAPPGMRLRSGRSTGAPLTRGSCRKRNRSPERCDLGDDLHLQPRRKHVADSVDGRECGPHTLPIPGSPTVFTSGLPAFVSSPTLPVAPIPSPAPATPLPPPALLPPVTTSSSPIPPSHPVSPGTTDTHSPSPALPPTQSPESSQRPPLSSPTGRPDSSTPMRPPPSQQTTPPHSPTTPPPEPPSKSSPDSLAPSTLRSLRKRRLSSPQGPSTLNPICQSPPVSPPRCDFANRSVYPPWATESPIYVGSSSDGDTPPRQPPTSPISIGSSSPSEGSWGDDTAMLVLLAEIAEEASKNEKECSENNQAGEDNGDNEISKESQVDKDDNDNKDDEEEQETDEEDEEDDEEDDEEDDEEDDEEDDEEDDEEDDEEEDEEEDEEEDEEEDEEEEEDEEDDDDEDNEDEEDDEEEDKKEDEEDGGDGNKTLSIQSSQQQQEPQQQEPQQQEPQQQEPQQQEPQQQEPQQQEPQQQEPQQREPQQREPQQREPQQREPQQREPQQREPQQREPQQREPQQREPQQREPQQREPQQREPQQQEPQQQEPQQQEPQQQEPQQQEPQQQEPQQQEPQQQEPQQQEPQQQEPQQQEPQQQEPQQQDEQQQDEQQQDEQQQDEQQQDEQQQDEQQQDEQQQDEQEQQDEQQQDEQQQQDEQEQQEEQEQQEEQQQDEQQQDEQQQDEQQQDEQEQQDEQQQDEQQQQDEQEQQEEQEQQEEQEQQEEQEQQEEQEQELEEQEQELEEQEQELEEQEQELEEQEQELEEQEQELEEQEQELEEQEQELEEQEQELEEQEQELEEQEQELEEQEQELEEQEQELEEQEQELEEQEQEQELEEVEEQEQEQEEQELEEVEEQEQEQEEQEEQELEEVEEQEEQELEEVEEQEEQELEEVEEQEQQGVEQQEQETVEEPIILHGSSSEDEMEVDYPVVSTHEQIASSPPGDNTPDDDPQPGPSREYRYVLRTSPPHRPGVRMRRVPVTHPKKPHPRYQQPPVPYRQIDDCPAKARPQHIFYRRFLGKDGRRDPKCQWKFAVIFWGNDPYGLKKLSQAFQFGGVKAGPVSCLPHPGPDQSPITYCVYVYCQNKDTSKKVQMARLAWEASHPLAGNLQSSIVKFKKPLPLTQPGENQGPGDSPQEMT
rCAG binder = molecules binding r(CAG) RNA repeats; r(CAG) RNA repeat, TO-PRO-1 dye displacement fluorescence; inhibition, % at 3 µM; AID 651821; actives 1.3% (n = 370,000);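 active = inhibition above the plate cutoff, the mean of all test compounds on that plate plus 3 SD, cut at about 35% in these data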;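 also: 0% = DMSO alone and 100% = 100 µM mitoxantrone as full dye displacement; higher means more dye released from RNA so lower well fluorescence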
PRMT1 FP inh = blocks human protein arginine methyltransferase 1 | recombinant PRMT1, activity-based probe fluorescence polarization | inhibition, % at 2.79 µM | actives 1.3% (n = 370,000) | AID 652257;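 active = inhibition above about 21% made by adding two undisclosed values, limit read from the data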
Rtt109 Vps75 = inhibitors of Candida albicans Rtt109/Vps75 histone acetyltransferase; purified Rtt109/Vps75, ThioGlo CoA-SH fluorescence, 4 h; inhibition, % at 34.9 µM; actives 0.16% (n = 330,000); AID 540336;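 active = inhibition of at least 50% in every replicate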
ALR inh = blocks human ALR sulfhydryl oxidase activity; P55789; purified ALR, DTT oxidation, H2O2 HRP-luminol luminescence; inhibition, % (no concentration beside the values); actives 3.8% (n = 290,000);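 active = mean replicate inhibition above about 79%, with every replicate also reaching it, limit read from the data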
ABHD5-PLIN5 inh = blocks binding of human ABHD5 to perilipin-5. Split G. princeps luciferase complementation, luminescence, 4 h. inhibition, % at 4 µM. actives 0.78% (n = 360,000);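 active = inhibition above the mean inhibition across every tested compound plus 3 SD, cut at about 22% in these data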;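 also: 0% = DMSO only wells and the 100% control is not disclosed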
ABHD5-PLIN5 conf = ABHD5-PLIN5 interaction inhibition, confirmed; shares compounds with ABHD5-PLIN5 inh; biochemical ABHD5-PLIN5 interaction, luminescence; inhibition, % at 4 µM; actives 67% (n = 2,200); AID 651612; in the data active = inhibition above about 23%;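 also: 0% = DMSO vehicle wells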
HNF4 split-luc = HNF4 split-luciferase signal hit, counter-screen; shares compounds with ABHD5-PLIN5 inh; HNF4 dimerization, luminescence, biochemical; inhibition, % at 4 µM; actives 77% (n = 2,200); AID 651674;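 active = mean inhibition across replicate wells exceeding the computed hit threshold, cut at about 13% in these data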;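 also: light from luciferase halves that rejoin when HNF4 fusion proteins dimerize; 0% = DMSO only wells and the 100% control is not given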
The depositor's hits bear a star; . = no result given.

SMILES	LANA-H2B inh	rCAG binder	PRMT1 FP inh	Rtt109 Vps75	ALR inh	ABHD5-PLIN5 inh	ABHD5-PLIN5 conf	HNF4 split-luc
CS(=O)(=O)N1Cc2cc(Br)ccc2-n2nncc2C1	.	2.6	-8.7	.	.	.	.	.
CCN(CC)S(=O)(=O)c1ccc(NN=C(C#N)C#N)cc1	-2.5	28.5	1.5	7.3	12.7	25.8*	44.3*	34.8*
CCOc1ccc(-c2cc(C)[n+](CCc3ccc(OC)c(OC)c3)c(-c3ccc(OCC)cc3)c2)cc1	5.0	8.0	1.0	0.8	-10.3	24.3*	7.4	9.8
O=C1CC(=O)N(c2ccccc2F)C(=O)N1	9.4	0.8	-1.9	-15.2	35.2	23.2*	11.8	69.8*
O=C1CC(=O)N(c2ccc(Cl)cc2Cl)C(=O)N1	-4.4	13.6	2.1	8.5	54.8	16.1	.	.
COC(=O)C1=C(c2ccc(OC)c(OC)c2)C[C@@H]2CC[C@H]1N2C(=O)NCC1CC1	2.8	-1.7	0.6	-5.5	0.1	-4.4	.	.
CC(Cc1ccccc1)N(C)CC1C(=O)C2CCC1C2 (stereo not drawn)	.	1.8	-1.5	0.1	.	-7.6	.	.
CNS(=O)(=O)c1ccc(N=Cc2c(O)n(-c3ccc(C)cc3)c(=O)[nH]c2=O)cc1	-0.6	-0.5	2.2	7.8	2.3	27.6*	10.3	37.2*
Cc1ccccc1CN1Cc2cnnn2-c2ccccc2C1C#N (stereo not drawn)	.	2.0	-0.2	15.8	.	73.9*	96.2*	96.4*
O=C1NC(=O)N(c2ccccc2)C(=O)/C1=C/c1coc2ccc(O)cc2c1=O	4.5	9.8	8.9	20.9	54.9	36.8*	90.4*	87.5*
O=C1NC(=O)N(c2ccccc2)C(=O)/C1=C\c1ccc2c3c(cccc13)CC2	-0.8	.	.	.	.	.	.	.
COC(=O)C1=Nc2ccccc2/C1=C\c1c(O)n(C)c(=O)n(C)c1=O	7.1	3.4	6.0	.	21.4	12.1	.	.
Brc1ccc2c(c1)C(OC1CN3CCC1CC3)c1ccccc1CS2 (stereo not drawn)	-2.9	9.8	2.3	-5.5	1.6	28.5*	10.5	12.4*
COc1cccc(N2C(=O)/C(=C/c3ccc(C)o3)C(=O)NC2=S)c1	-4.5	31.8	17.7	4.5	4.6	5.8	.	.
N#CCCn1cc(C=C2C(=O)NC(=O)NC2=O)c(-c2ccccc2)n1	0.8	-2.0	16.0	-12.8	34.1	23.4*	51.3*	84.4*
OC12ONC(c3ccccn3)C1N1CCC2CC1 (stereo not drawn)	-7.5	-9.4	10.4	.	4.0	51.8*	2.3	25.0*
C[CH2][Hg][S]c1ccccc1C(=O)O	0.8	-0.5	83.7*	11.3	10.7	28.4*	49.4*	83.2*
Cc1cc(C)cc(N2C(=O)NC(=O)/C(=C\c3cccn3-c3ccccc3)C2=O)c1	2.7	10.5	5.0	-8.9	51.2	25.3*	58.0*	69.5*
COC(=O)N(c1ccccc1)P(=O)(Oc1ccccc1)Oc1ccccc1	-5.0	-1.5	2.1	0.2	.	6.1	.	.
C=C(CO)CC1CC(O)[C@]2(C)OC3CC4OC5C[C@]6(C)O[C@]7(C)CCC8OC9C[C@]%10(C)OC%11C(C)=CC(=O)OC%11CC%10OC9C[C@@H](C)C8OC7CC6O[C@]5(C)C/C=C\C4OC3CC2O1 (stereo partly drawn)	-4.4	2.8	-1.9	2.9	.	-2.5	.	.
CCOC(=O)[C@]12Cc3ccccc3[C@H]1N(CCC(=O)OC)C(=O)c1ccccc12	.	0.7	6.5	.	.	12.1	.	.
COC(=O)C1=C(c2ccc(F)cc2OCc2ccccc2)C[C@@H]2CC[C@H]1N2C(=O)NC1CC1	-2.2	-2.4	1.0	6.0	-12.8	-5.8	.	.
C=CCN1C(=O)NC(=O)/C(=C\c2ccc(-c3ccccc3[N+](=O)[O-])o2)C1=O	1.5	14.0	16.5	16.5	98.3*	39.7*	84.5*	82.0*
O=C1NC(=O)N(c2ccc(Cl)cc2)C(=O)/C1=C/c1coc2ccc(O)cc2c1=O	-3.8	11.6	6.1	13.4	41.0	25.1*	86.6*	80.6*
COc1ccc(CCNC(=O)c2c(N)n(CCN3CCOCC3)c3nc4ccccc4nc23)cc1OC	-0.2	2.9	-0.7	-6.0	-5.3	25.4*	15.7	2.7
SMILES	LANA-H2B inh	rCAG binder	PRMT1 FP inh	Rtt109 Vps75	ALR inh	ABHD5-PLIN5 inh	ABHD5-PLIN5 conf	HNF4 split-luc
S=P(Nn1cnnc1)(c1ccccc1)c1ccccc1	-7.1	-1.4	-0.2	4.0	1.4	29.8*	2.8	2.5
O=C(NC1CCCCC1)Oc1cc2oc(=O)sc2cc1Cl	1.2	20.8	85.5*	89.5*	92.3*	69.0*	-38.8	13.9*
Cc1ccc2nc(-c3ccc(CN4CCC(n5nnc6ccccc65)CC4)cc3)c(-c3ccccc3)nc2c1	.	10.3	-3.4	.	.	.	.	.
O=C1NC(=O)C(=Cc2ccc(N3CCN(C(=O)c4ccccc4)CC3)c([N+](=O)[O-])c2)C(=O)N1	-1.9	-1.1	7.7	.	9.5	40.9*	91.2*	90.0*
Cc1ccc(-n2c(O)c(C=Nc3ccc(S(N)(=O)=O)cc3)c(=O)[nH]c2=O)cc1	3.4	-1.6	4.6	-13.0	-1.7	7.2	.	.
CCc1ccc(N2C(=O)NC(=O)/C(=C/c3cccn3CCOc3ccc(C)cc3)C2=O)cc1	-15.2	9.7	3.1	-0.2	-0.8	-1.4	.	.
O=C1NC(=O)N(c2ccccc2)C(=O)/C1=C\c1ccccc1[N+](=O)[O-]	0.1	1.7	5.5	22.9	62.0	24.1*	78.2*	80.0*
N#CC1c2ccccc2-n2nncc2CN1C(=O)c1cccnc1 (stereo not drawn)	.	1.7	-3.0	.	.	.	.	.
COC(=O)C1=C(c2ccc(OC(F)(F)F)cc2)C[C@@H]2CC[C@H]1N2C(=O)NCCOc1ccc(OC)cc1	-1.1	-7.1	2.6	9.2	-0.8	-0.1	.	.
O=C1NC(=O)N(c2ccccc2)C(=O)/C1=C/c1ccoc1	-6.1	-7.6	3.8	-2.4	10.0	4.2	.	.
CN1c2ccc(Br)cc2[C@H]2NCC[C@H]2[C@H]1CO	.	5.3	2.1	.	.	.	.	.
c1ccc2c(c1)[IH]c1ccccc1-2	.	5.3	0.8	-8.9	.	-0.2	.	.
COC(=O)C1=C(c2ccc(Cl)c(C(F)(F)F)c2)C[C@@H]2CC[C@H]1N2C(=O)NCCOc1ccccc1Cl	-2.3	.	.	3.5	-3.6	1.9	.	.
C[C@H](Cc1ccc(OCC(=O)O)cc1)NC[C@H](O)c1cccc(Cl)c1	.	2.8	-3.7	.	.	.	.	.
CC[C@@H](O)C[C@H]1CCC[C@@]2(C[C@@H]3OC(=O)/C=C/[C@@](C)(O)[C@@H](O)[C@H](C)[C@@H](O)[C@H](OC4CCC(N(C)C)C(C)O4)[C@@H](O)[C@](C)(O)CCCCC/C=C/[C@@H]4CC(C)(C)O[C@@]4(O)C[C@H](O2)[C@H]3C)O1 (stereo partly drawn)	.	5.5	-2.7	-0.8	.	2.8	.	.
CCCCCn1c(N)c(C(=O)NCCN2CCOCC2)c2nc3ccccc3nc21	5.2	-0.9	-0.2	-2.3	-6.3	4.7	.	.
Cn1c(O)c(/C=C2\C=Nc3ccccc32)c(=O)n(C)c1=O	1.6	-0.8	20.9	4.4	57.4	34.7*	6.8	17.1*
COC(=O)c1nc(-c2ccc3c(n2)C(=O)C(N)=C(OC)C3=O)c(N)c(-c2ccc(OC)c(OC)c2O)c1C	3.2	33.6	5.2	0.8	-13.2	25.1*	-16.1	14.3*
